From PubChem BioAssay AID574 (The Scripps Research Institute Molecular Screening Center, 2007)
Among all 65,000 compounds or so, about 450 (0.69%) were called active. Many of the other results were omitted from the sample, so actives are more common in it than they were. A number with no mark means an inactive call.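 The calls were made as follows: active = activation above a set limit, the screen-wide mean activation plus 3 SD (cut at about 8.5% in these data); inactive = the rest.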 Where a SMILES comes first, the peptide text is derived from it. The star is where a group is joined. Bz = O=C(c1ccccc1)*

The compounds below were run against 5-hydroxytryptamine receptor 1E (Homo sapiens) (UniProt P28566) (assay: activation of human serotonin 5HT1E receptor – cell-based, HTS, primary screen (AID 574;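 also: 100% = positive control agonist at 1 µM giving full maximal response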)). Settings: CHO 5-HT1E Ga15 NFAT-bla reporter, FRET; at 6 µM; active compounds read high; 0% DMSO wells, 100% control agonist wells.
Chain of 5-hydroxytryptamine receptor 1E (Homo sapiens) (P28566 whole entry, looked up): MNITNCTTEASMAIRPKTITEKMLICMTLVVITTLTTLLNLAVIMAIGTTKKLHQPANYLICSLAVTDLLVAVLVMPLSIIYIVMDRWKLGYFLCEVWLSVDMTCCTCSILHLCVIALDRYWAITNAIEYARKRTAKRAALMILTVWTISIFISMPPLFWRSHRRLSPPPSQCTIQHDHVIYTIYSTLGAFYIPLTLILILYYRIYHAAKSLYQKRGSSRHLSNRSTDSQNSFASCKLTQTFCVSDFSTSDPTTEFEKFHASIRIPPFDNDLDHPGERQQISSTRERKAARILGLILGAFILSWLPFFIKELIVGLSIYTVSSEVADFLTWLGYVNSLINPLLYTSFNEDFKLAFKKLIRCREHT

SMILES	activation
Cc1nc(NC(CC(C)C)C(=O)O)c2nc(C)oc2n1 (configuration not stated)	-1.1%
Cc1cc(C(=O)COC(=O)c2cccs2)c(C)n1-c1c(C)n(C)n(-c2ccccc2)c1=O	-0.2%
CCN(CCCNC(=O)C1CCN(S(=O)(=O)c2cnc[nH]2)CC1)c1ccccc1	-0.1%
COc1cccc(OCCOc2cccc(/C=N/n3cnnc3)c2)c1	-0.3%
CCN(Cc1ccccc1)C(=O)CSc1nc(C)cc2c1C(=O)OC2	-0.3%
Cc1cccc(N2CCN(Cc3c(C)n(C)n(-c4ccccc4)c3=O)CC2)c1C	41.4% (active)
CC(=C1C(=O)c2ccccc2C1=O)N1CCN(c2ccccn2)CC1	0.2%
Cn1c(=O)cc(SCC(=O)N2CCCC2)c2cc(Cl)ccc21	-0.2%
CCn1c(Cc2ccccc2)nnc1SCc1nc2ccccc2c(=O)[nH]1	-0.1%
CN(C)CCCn1c(N)c(C#N)c2nc(C#N)c(C#N)nc21	3.5%
CCc1c(C)nc(N)n2c(SCC(=O)N3CCN(c4ccccc4)CC3)nnc12	-0.4%
Cc1ccc2nc(-c3ccc(SCC(=O)Nc4cc(C)on4)nc3)[nH]c2c1	-0.4%
CN(C(=O)C1CCOC1)c1nnc(-c2cccnc2)s1 (configuration not stated)	-1.1%
COCCCNC(=O)C1CC(=O)N(c2ccc(C)cc2)C1 (configuration not stated)	-1.2%
CC1CCCC(N2CCN(C(=O)c3ccc(F)cc3)CC2)C1 (configuration not stated)	-0.1%
COc1ccc(C(=O)Nc2cccnc2)cc1C(=O)Nc1cccnc1	0.1%
Cc1oc(-c2cccc(Cl)c2)[n+]([O-])c1C	0.2%
O=S(=O)(c1ccc(OCC(O)CN2CCN(c3ccccc3Cl)CC2)cc1)N1CCOCC1 (configuration not stated)	1.6%
Cc1cccc2c1N(CC(=O)OC(C)C)C(=O)C2=O	0.3%

SMILES	activation
CCOc1ccc2nc(NC(=O)CSc3nc4c(c(=O)n(C)c(=O)n4C)n3CC)sc2c1	-0.3%
CC1CCCC(C)N1CCCNC(=O)c1cc2c(=O)n(C)c3ccccc3c2n1C (configuration not stated)	0.8%
CC(=O)OCc1cc(=O)n(C)c(=O)n1C	-1.2%
CC(CCO)Nc1nc2c([nH]1)c(=O)n(C)c(=O)n2C (configuration not stated)	-1.6%
CCS(=O)(=O)N1CCN(C(=O)c2cccs2)CC1	0.5%
Cc1c2cnn(-c3ccccc3)c(=O)c2c(C)n1CCCC(=O)N1CCN(C)CC1	1%
CCC1CCCCN1CCNS(=O)(=O)c1ccc2c(c1)CCN2C(C)=O (configuration not stated)	-0.3%
CCOC(=O)CSc1nnc(CNC(=O)Cc2ccccc2)n1-c1ccccc1OC	-0.7%
O=S(=O)(NCc1ccccc1Cl)c1cnc[nH]1	0.3%
O=C(NC1CCCCC1)C1CCCN(S(=O)(=O)c2cccs2)C1 (configuration not stated)	-0.4%
COc1cccc(OCC(O)CN2CCN(CCO)CC2)c1 (configuration not stated)	-0.1%
Cn1c(C(=O)NCCCN2CCN(c3cccc(Cl)c3)CC2)cc2c(=O)n(C)c3ccccc3c21	14.6% (active)
COC(=O)COc1ccc(S(=O)(=O)N2CCOCC2)cc1	-0.6%
COc1ccc(C(=O)n2nc(-c3ccc(C)cc3)nc2N)cc1OC	0%
Clc1ccc(C=NC23CN4CN(CN(C4)C2)C3)cc1	-0.1%
COc1ccccc1-n1cnc2cc(C(=O)NCC3CCCO3)ccc21 (configuration not stated)	0%
CC1(C)Cc2ccccc2-c2nnc(-c3cccc(O)c3)n21	0.2%
CC(c1ccccc1)n1c(NCCCn2ccnc2)nc2c1c(=O)[nH]c(=O)n2C (configuration not stated)	-0.6%
CCOc1ccccc1/C=c1\sc2nc(-c3ccco3)nn2c1=O	0.9%

SMILES	activation
Cc1nc2ccc(NC(=O)N3CCC(c4ccccc4)C3)cc2nc1C (configuration not stated)	-0.6%
CCCCn1nnnc1NCc1cc(OC)c(OC)c(OC)c1	-0.7%
O=C(NC(Cc1ccccc1)C(=O)N1CCCC1C(=O)O)c1ccccc1 (stereo not drawn) (Bz-Phe-Pro-OH; configuration not given here)	-0.4%
Cc1cnc(C(=O)OCC(=O)Nc2ccc(Cl)cc2Cl)cn1	0.2%
O=C(c1cccc(C(=O)N2CCN(c3ccc(F)cc3)CC2)c1)N1CCN(c2ccc(F)cc2)CC1	0.7%
CCc1c(C)sc(NC(=O)OC)c1C(=O)N1CCOCC1	14.2% (active)
C=C(C)CSc1nc(N)c2c3c(sc2n1)CCC3	0.3%
N#Cc1nc(Cc2cccc3ccccc23)oc1NCc1ccc2c(c1)OCO2	10.4% (active)
Cc1nnc(SCC(=O)N2CCc3ccccc32)n1-c1ccccc1	-0.4%
CC1CN(C2CCCCC2)c2nc3c(c(=O)n(C)c(=O)n3C)n2C1 (configuration not stated)	-0.2%
CCc1ccc(Nc2ncc3c(n2)CC(c2ccco2)CC3=O)cc1 (configuration not stated)	-0.5%
O=C(O)CN(Cc1ccco1)S(=O)(=O)c1ccc(F)cc1	0%
O=C(Cn1cc2c(n1)CCCCC2)NCCN1CCOCC1	9.7% (active)
O=C(Nc1ccccc1C(F)(F)F)c1cc(-c2ccc(O)cc2)on1	0.1%
C=CCn1c(N)c(C(=O)OCC(C)C)c2nc3ccccc3nc21	0.4%
COCCCNC(=O)COc1cc(C)c(Cl)c(C)c1	-0.3%
CCC(C)Sc1nc2c(c(=O)[nH]c(=O)n2C)n1CC(O)COc1cccc2ccccc12 (configuration not stated)	1.1%
CCCc1nnc(NC(=O)c2cc(OC)cc(OC)c2)s1	0.7%
Cc1ccc2nc3n(c(=O)c2c1)CCC3	-0.8%
